Hit rate of the full screen: of about 5,500 compounds, about 2,000 (36%) were called active. About 18% were inconclusive and are not listed. Rule as the data show it: active = normalized growth mostly below about 0.91 (no sharp cut-off); inconclusive = no clear call, values can overlap the other calls; inactive = mostly above about 0.92. This is one part of the list.
Assay: chemical genetic growth profiling, strain panel (AID 1159580);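 also: tested at 20 µM; growth read once vehicle control cultures reached saturation at 30 °C; 1 = growth at the plate median or of vehicle wells; lower values mean less growth of the strain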
Conditions: S. cerevisiae deletion strains, growth OD

Measured: normalized growth

CC(=O)CC(=O)CCC(=O)O
inactive: locus YAL021C, strain ccr4, stronger effect = lower value 0.991 | locus YAL026C, strain drs2, stronger effect = lower value 1.05 | locus YAL030W, strain snc1, stronger effect = lower value 1.02 | locus YBL061C, strain skt5, stronger effect = lower value 1.03 | locus YBR009C, strain hhf1, stronger effect = lower value 1.03 | locus YBR023C, strain chs3, stronger effect = lower value 1.03 | locus YBR171W, strain sec66, stronger effect = lower value 1.04 | locus YBR231C, strain swc5, stronger effect = lower value 1.03 | locus YBR279W, strain paf1, stronger effect = lower value 1.02 | locus YCL011C, strain gbp2, stronger effect = lower value 1.02 | locus YCL016C, strain dcc1, stronger effect = lower value 1.02 | locus YCL061C, strain MRC1, stronger effect = lower value 1.02 | locus YCL069W, strain vba3, stronger effect = lower value 1.02 | locus YCR088W, strain abp1, stronger effect = lower value 1.02 | locus YDL005C, strain med2, stronger effect = lower value 1.03 | locus YDL040C, strain nat1, stronger effect = lower value 1.02 | locus YDR001C, strain nth1, stronger effect = lower value 1.01 | locus YDR069C, strain doa4, stronger effect = lower value 1.03 | locus YDR137W, strain rgp1, stronger effect = lower value 1.01 | locus YDR159W, strain sac3, stronger effect = lower value 1 | locus YDR195W, strain ref2 0.989 | locus YDR297W, strain sur2, stronger effect = lower value 1.01 | locus YDR334W, strain swr1, stronger effect = lower value 1.03 | locus YDR335W, strain msn5, stronger effect = lower value 1.02 | locus YDR392W, strain spt3, stronger effect = lower value 0.95 | locus YEL003W, strain gim4, stronger effect = lower value 1.02 | locus YEL037C, strain rad23, stronger effect = lower value 1.02 | locus YEL061C, strain CIN8 (second series), stronger effect = lower value 1.02 | locus YER015W, strain faa2, stronger effect = lower value 1.02 | locus YER016W, strain bim1, stronger effect = lower value 1.04 | locus YER111C, strain swi4, stronger effect = lower value 1.03 | locus YER155C, strain BEM2 (second series), stronger effect = lower value 1.05 | locus YFR010W, strain ubp6, stronger effect = lower value 1.03 | locus YGL167C, strain pmr1, stronger effect = lower value 1.02 | locus YGL173C, strain kem1, stronger effect = lower value 1.03 | locus YGL227W, strain vid30, stronger effect = lower value 1.01 | locus YGL240W, strain doc1, stronger effect = lower value 1.04 | locus YGL253W, strain hxk2, stronger effect = lower value 1.05 | locus YHR013C, strain ard1, stronger effect = lower value 1.04 | locus YHR027C, strain rpn1, stronger effect = lower value 1.03 | locus YHR030C, strain SLT2, stronger effect = lower value 0.982 | locus YHR079C, strain IRE1, stronger effect = lower value 0.996 | locus YHR142W, strain chs7, stronger effect = lower value 1.02 | locus YJL092W, strain hpr5, stronger effect = lower value 1.02 | locus YJL095W, strain BCK1 (second series), stronger effect = lower value 1.02 | locus YJL095W, strain BCK1, stronger effect = lower value 0.983 | locus YJL115W, strain asf1, stronger effect = lower value 1.03 | locus YJL129C, strain trk1, stronger effect = lower value 1.01 | locus YJL154C, strain vps35, stronger effect = lower value 1.01 | locus YJL164C, strain tpk1, stronger effect = lower value 1.01 | locus YJL166W, strain qcr8, stronger effect = lower value 1.02 | locus YJL187C, strain SWE1, stronger effect = lower value 1.02 | locus YJR066W, strain TOR1, stronger effect = lower value 0.962 | locus YKL160W, strain elf1, stronger effect = lower value 1 | locus YKR026C, strain gcn3, stronger effect = lower value 1.03 | locus YKR091W, strain srl3, stronger effect = lower value 1.02 | locus YLL001W, strain dnm1, stronger effect = lower value 1.01 | locus YLL026W, stronger effect = lower value 1.02 | locus YLL041C, strain sdh2, stronger effect = lower value 1.02 | locus YLR027C, strain aat2, stronger effect = lower value 1.03 | locus YLR113W, strain HOG1, stronger effect = lower value 1.04 | locus YLR221C, strain rsa3, stronger effect = lower value 1.01 | locus YLR258W, strain gsy2, stronger effect = lower value 1.04 | locus YLR262C, strain YPT6 (second series), stronger effect = lower value 1.02 | locus YLR320W, strain mms22, stronger effect = lower value 1.03 | locus YLR342W, strain FKS1, stronger effect = lower value 1.03 | locus YLR357W, strain rsc2, stronger effect = lower value 0.968 | locus YLR370C, strain arc18, stronger effect = lower value 1.03 | locus YLR384C, strain iki3, stronger effect = lower value 1.03 | locus YML120C, strain ndi1, stronger effect = lower value 1 | locus YMR058W, strain fet3, stronger effect = lower value 1.02 | locus YMR125W, strain sto1, stronger effect = lower value 1.02 | locus YMR129W, stronger effect = lower value 1.02 | locus YMR205C, strain PFK2, stronger effect = lower value 1.02 | locus YMR231W, strain pep5, stronger effect = lower value 1.02 | locus YNL071W, strain lat1, stronger effect = lower value 1.03 | locus YNL183C, strain NPR1, stronger effect = lower value 0.91 | locus YNL209W, strain ssb2, stronger effect = lower value 1.02 | locus YNL248C, strain rpa49, stronger effect = lower value 0.989 | locus YNL322C, strain KRE1 (second series), stronger effect = lower value 1.02 | locus YNR049C, strain mso1, stronger effect = lower value 1.02 | locus YOR001W, strain rrp6, stronger effect = lower value 1.01 | locus YOR070C, strain gyp1, stronger effect = lower value 1.02 | locus YOR080W, strain dia2, stronger effect = lower value 1.01 | locus YOR083W, strain WHI5, stronger effect = lower value 1 | locus YOR106W, strain vam3, stronger effect = lower value 1.03 | locus YOR231W, strain MKK1, stronger effect = lower value 0.992 | locus YOR265W, strain rbl2, stronger effect = lower value 1.02 | locus YOR270C, strain vph1, stronger effect = lower value 1.11 | locus YOR290C, strain snf2, stronger effect = lower value 1.01 | locus YPL051W, strain arl3, stronger effect = lower value 1.01 | locus YPL078C, strain atp4, stronger effect = lower value 1.01 | locus YPL106C, strain sse1, stronger effect = lower value 1.02 | locus YPL240C, strain hsp82, stronger effect = lower value 1.03 | locus YPL256C, strain CLN2, stronger effect = lower value 0.99

Source: PubChem BioAssay AID1159580 (chemical genetic matrix, 2015)
